Measured values: PubChem BioAssay (NCI)
Compounds without any hit were thinned out: in the full panel of roughly 83,000, 20% have a hit.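 Interpretation: 100, growth as untreated; towards 0, rising growth inhibition; 0, no net growth; 0 to -100, cell death. Compounds scoring below 10 were considered active.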 Values without a mark were called inactive. The source made the active and inactive calls.

system: HS 578T breast; experiment: NCI-60 one-dose screen, 48 h (100 = growth as untreated, 0 = no growth, -100 = all killed); conditions: 10 µM unless noted
Procedure: Growth inhibition of the HS 578T human tumor cell line is measured as a screen for anti-cancer activity. Cells are grown in 96 well plates and exposed to the test compound for 48 hours. Compounds are tested at a single concentration, which is 10^-5 M for most compounds. The reported endpoint is percent growth (GI% or GIPRCNT), where numbers from 0 - 100% represent growth inhibition, and numbers from -100% - 0 represent cell death. For example, a value of 40 represents 60% growth inhibition. A value of 0 means no net growth occurred over the course of the experiment. A value of -40 indicates 40% of cells at the beginning of the experiment died by the end of the experiment. A value of -100 means all cells are dead at the end of the experiment.
NCI-60 Human Tumor Cell Lines Screen was performed using the standard one-dose NCI protocol, which is described in more detail at https://dtp.cancer.gov/discovery_development/nci-60/default.htm.
Compounds with GIPRCNT values below 10 were considered active. Activity score was based on GIPRCNT using the following formula: […]
Score is 0 for GIPRCNT values of 100 or above, 50 for GIPRCNT values of 0, and 100 for GIPRCNT values of -100.

Compared with `CC(C)=CCC/C(C)=C/CC/C(C)=C/CSC[C@H](NC(=O)CCCCCN1CCN(C)CC1)C(=O)NC1CCCCCC1`, `CCCCC(=O)OC1CCCCC1C` (stereo not given) is higher in growth: 76.2% for the first, 97.6% for the second.

Compared with `O=S(=O)(NCCNc1cc(-c2cn(-c3ccccc3)nc2-c2cccc(O)c2)ccn1)c1ccccc1`, `O=S(=O)(NCCNc1cc(-c2cn(-c3ccccc3)nc2-c2cccc(O)c2)ccn1)c1ccc(F)cc1` is lower in growth: 45.2% for the first, 15.7% for the second.

Going from `Cn1cnc2c1c(=O)n(CCC(=O)Nc1ccc(F)cc1)c(=O)n2C` to `Cn1c2ccccc2c2c3c(c4c5cccnc5[nH]c4c21)C(=O)N(O)C3=O`, the growth rises from 106% to 110%.

First: N#CC1=C(N)Oc2ccc3ccccc3c2C1c1ccccc1 (stereo not given)
Second: CC(=O)NC1=C(C#N)C(c2ccccc2Cl)c2c(ccc3ccccc23)O1 (stereo not given)
The growth of the first is lower: 23.8% for the first, 74.9% for the second.

Compared with `N#CC1=C(N)Oc2c(sc3c(F)cccc23)C1c1ccc(Cl)cc1` (stereo not given), `COc1ccc(C2C(C#N)=C(N)Oc3c2sc2c(F)cccc32)cc1` (stereo not given) is higher in growth: 40.6% for the first, 42.4% for the second.

First: CC(C)(C)c1nc(-c2ccc(O)c(O)c2)cs1
Second: Cn1cc(-c2csc(-c3cn(C(=O)OC(C)(C)C)c4ccc(Br)cc34)n2)c2cccnc21
The growth of the first is lower: 85.9% for the first, 94.7% for the second.

First: Cc1ccc(-c2nc3ccc(Cl)cc3c(=O)n2N2C(=O)CSC2c2ccccc2Cl)cc1 (stereo not given)
Second: Clc1ccc(Cn2cc(-c3nc4ccc(Br)nc4n3Cc3ccc(Cl)cc3)c3cccnc32)cc1
The growth of the first is lower: 56.6% for the first, 92.7% for the second.

Going from `COc1ccc(/C(=C\c2ccc3c(c2)OCO3)C(=O)Nc2nc3ccccc3s2)cc1OC` to `COc1cc2nc(Cl)nc(Nc3cccc(C(=O)/C=C/c4ccc(F)cc4)c3)c2cc1OC`, the growth rises from 95% to 101%.

Going from `Cc1cc(N2CCCCC2)nc(N(CCNc2ccnc3cc(Cl)ccc23)Cc2ccco2)n1` to `Cc1cc(N2CCOCC2)nc(N(CCCNc2ccnc3cc(Cl)ccc23)Cc2ccco2)n1`, the growth rises from 51.4% to 69.5%.

Going from `Cn1cc(-c2nc(-c3c[nH]c4ncccc34)cs2)c2ccccc21` to `Cn1c(/C(C#N)=C/c2ccc3ccccc3c2)cc2ccccc21`, the growth falls from 103% to 23.8%.

First: Fc1ccc(Nc2nc(Nc3ccc(-c4nc5ccccc5[nH]4)cc3)nc(N3CCCC3)n2)cc1
Second: COc1ccc(-c2n/c(=C\c3c(O)[nH]c4ccc(OC)cc34)cc3c2=Nc2ccccc2-3)cc1
The growth of the first is higher: 84.6% for the first, 26.1% for the second.

Going from `Cc1cc(N(CCCNc2ccnc3cc(Cl)ccc23)Cc2ccco2)nc(N2CCN(C)CC2)n1` to `COc1ccc(OCC(CO)N2CCN(c3ccccc3)CC2)cc1` (stereo not given), the growth rises from 67.6% to 96.6%.

Compared with `S=c1[nH]nc2ccccn12`, `C[Si](C)(C)Cc1ccccc1` is higher in growth: 98.5% for the first, 120% for the second.

Compared with `COc1cc(/C=C/c2cc(/C=C/c3ccc(O)c(OC)c3)n(-c3ccc(Cl)cc3)c(=O)n2)ccc1O`, `N#CC1=C(N)Oc2c(c(N)nn2-c2ccccc2)C1c1ccc(Cl)cc1` (stereo not given) is higher in growth: 87.4% for the first, 97% for the second.

Going from `CCCCC/C(=C\c1ccccc1)C1OC(C)C(C)O1` (stereo not given) to `O=C(N/N=C\c1ccccc1O)C1CC1`, the growth rises from 110% to 115%.

Going from `NC(Cc1ccc(O)cc1)C(=O)N/N=C/c1ccccc1O` (stereo not given) to `O=C1/C(=C\c2ccco2)SC(=S)N1CCc1ccc(O)cc1`, the growth falls from 107% to 99.5%.

Compared with `C=C1CC[C@@H](C(=O)OC)Cc2nc(C)ccc21`, `Cc1cccc(C)c1NC(=O)CSC(=S)N1CCCCC1` is lower in growth: 107% for the first, 96.8% for the second.

Compared with `CC1(C)CC[C@]2(C(=O)Nc3ccccn3)CC[C@]3(C)C(=CC[C@@H]4[C@@]5(C)C/C(=C/c6ccncc6)C(=O)C(C)(C)[C@@H]5CC[C@]43C)[C@@H]2C1`, `C=C(C)[C@@H]1CC[C@]2(CN)CC[C@]3(C)[C@H](CC[C@@H]4[C@@](C)(CCCN)[C@H](C(=C)C)CC[C@]43C)[C@@H]12` is higher in growth: 56.7% for the first, 89.4% for the second.

`COc1ccc(CCN2C(=O)C(C)(C)SC2=S)cc1OC` was tested, and the growth was 107%.

For `COc1ccc(C2(Cl)c3ccccc3N(c3ccccc3)c3ccccc32)cc1`, the growth was -12.9% (active).
For `N#Cc1cnc2cc(OC[C@@H](O)CO)c(NC(=O)CC3CSSC3)cc2c1Nc1ccc(OCc2cccc(F)c2)c(Cl)c1`, the growth was -39.8% (active).

With `O=C1CN(c2ccccc2)C(=O)C1C(=O)Nc1ccc(Cl)c(Cl)c1` (stereo not given) the growth was 32.8% [100 µM].
